Data: ChEMBL document CHEMBL3988442, “University of Dundee, Small-Polar-MMV Screening Library” (2021)
Screen size: about 69,000 compounds; about 420 (0.61%) showed an effect of 50% or more. This is one part of a sample in which strong results are shown more often than they occur.

The compounds below were run against T1, Histidine--tRNA ligase (Leishmania infantum) (UniProt A4I591) (assay: Leishmania infantum Histidine tRNA synthetase (LdHisRS)). Details: 30 µM.
T1 sequence (whole entry): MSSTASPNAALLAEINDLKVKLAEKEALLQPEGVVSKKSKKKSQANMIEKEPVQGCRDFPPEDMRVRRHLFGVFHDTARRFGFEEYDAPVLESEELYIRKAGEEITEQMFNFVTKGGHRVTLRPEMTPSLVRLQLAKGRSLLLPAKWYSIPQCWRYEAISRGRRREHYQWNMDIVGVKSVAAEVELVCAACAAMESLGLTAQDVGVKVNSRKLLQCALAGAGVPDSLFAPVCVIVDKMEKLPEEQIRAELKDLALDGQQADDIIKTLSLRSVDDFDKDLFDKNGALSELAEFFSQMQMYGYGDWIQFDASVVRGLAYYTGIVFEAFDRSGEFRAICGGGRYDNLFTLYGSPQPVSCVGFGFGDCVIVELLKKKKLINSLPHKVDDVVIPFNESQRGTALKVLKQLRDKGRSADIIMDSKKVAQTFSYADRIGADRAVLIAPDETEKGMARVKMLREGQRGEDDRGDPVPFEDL
Format: functional
Set-up: scale not given: in the data most compounds retested in dose-response had high values

Compound	Percent Effect [%]
COc1ccc(NC(=O)Cn2nc(C)c(C)cc2=O)cc1OC	7.69
O=C(NC[C@H]1CC[C@H](c2nnc(-c3cccnc3)o2)CC1)C1CC1	-19.9
COc1cncc(-n2nc(C)c(CC(C)=O)c2C)c1	34.2
Cn1nc2c(cc1=O)CN(Cc1nc(-c3cccnc3)no1)CC2	10.3
COCCN1C(=O)CC[C@]12CC[C@@H](NC(=O)c1cnccn1)CC2	-179
CCn1nc2c(cc1=O)CN(Cc1cc(C)on1)CC2	21.2
COCCN1C[C@H]2CN(C(=O)c3ccno3)CCN2C1=O	11.1
Cn1cc(CCC(=O)N2C[C@@H]3CC[C@H](C2)N(Cc2ccccn2)C3)cn1	24.1
O=C(Cn1ccc2sccc2c1=O)NCc1ccc(F)cc1	5.43
CN(C)C(=O)N1C[C@H](Oc2ccccn2)[C@H]2OCCC[C@H]21	8.74
Cc1cccc(C)c1-c1cc(NCCO)nc2[nH]ccc12	10
Cc1nc(CO[C@H]2CN(C(=O)c3cccn3C)[C@@H]3COC[C@H]23)cs1	-6
CC(CCc1ccccc1F)C(=O)NS(C)(=O)=O (stereo unspecified)	16.9
Cc1ccc(C(=O)N2CC[C@@]3(O)CCN(C(=O)N(C)C)C[C@H]3C2)cc1Cl	-2.13
CNc1[nH]nc(N)c1NC(=O)c1ccccc1	87.5
O=C(N[C@@H]1CN(Cc2ccoc2)C[C@@H]2CCCO[C@@H]21)C1CCC1	11.8
CC(CCc1ccccc1)NC(=O)CN1CCOCC1 (stereo unspecified)	1.49
O=C(c1cccnc1-c1ccoc1)N1C[C@H]2CC[C@@H]1C2	1.43
O=C(NCCNc1cncc(Br)c1)c1ccc(O)cc1	42.5
O=S1(=O)C[C@@H]2[C@H](C1)N(Cc1cc(F)cc(Cl)c1)CCN2CCO	0
Cc1cc(=O)n(C)cc1NC(=O)Cc1cc(F)ccc1F	107
Cc1ccc(C(=O)N2CCn3cnc(COCC4CC4)c3C2)cn1	15
CCC[C@@H]1CN(C(=O)c2ccccc2-c2ccccc2)C[C@H]1N(C)C	8.57

Compound	Percent Effect [%]
Nc1nc(N2CCCC(COc3ccc(F)cc3)C2)c2nc[nH]c2n1 (stereo unspecified)	81.9
COCCN1CC[C@@H]2O[C@@H](COCC(=O)N3CCCC3)CC[C@@H]21	17.1
O=C(N1CCOCC1)[C@@]12CCO[C@@H]1CCN(CC1CCCCC1)C2	-3.88
N#Cc1ccsc1N1CCC(Sc2ccncc2)C1=O (stereo unspecified)	53.1
CSc1nsc(SCC(=O)c2cc3c(cc2Cl)NC(=O)C3)n1	13.2
Cn1nc2c(cc1=O)CN(Cc1nc(-c3ccccn3)no1)CC2	99.1
CCOC(=O)[C@]12CCCN(Cc3nccs3)C[C@H]1CN(C(C)=O)C2	10.7
COC[C@@H]1CC[C@H]2[C@H](CCN2S(=O)(=O)c2ccc(C)cc2)O1	2.65
O=c1c(C(F)(F)F)cccn1Cc1nnc(-c2cccnc2)o1	11.5
O=C1CC(c2ccc(C(=O)O)cc2)c2ncn(-c3ccccc3)c2N1 (stereo unspecified)	52.4
O=C1CC(c2ccco2)c2sc(C(=O)O)c(-c3ccccc3)c2N1 (stereo unspecified)	91.4
Cn1ccc(CS(=O)(=O)Cc2cccc(F)c2)cc1=O	18.8
CC(C)(C)c1ccc(OCC(=O)O)c(CN2C[C@H]3C[C@H](O)C[C@H]3C2)c1	14.5
CCN1CCO[C@@H]2CN(C(=O)c3ccc4[nH]ccc4c3)CC[C@@H]2C1	26
CCCN1C[C@H]2CC[C@@H]1CN(Cc1cccc(O)c1)C2	32.9
O=C([C@@H]1COC[C@H]2CN(C3CCOCC3)C[C@H]21)N1CCOCC1	30.6
CC(C)NC(=O)c1nc2c(s1)CCCN2Cc1ccccc1	38.5
COc1cc(CCO)c(OC)c2c1OCO2	51.7
Cc1cc(C(=O)N2CC[C@@H]3CO[C@@H](CN4CCCC4)[C@@H]3C2)no1	-2.63
CCn1nc2c(cc1=O)CN(Cc1nc(CCOC)no1)CC2	23.4
Cn1cc(NS(=O)(=O)c2ccc(C(F)(F)F)cc2)ccc1=O	38.2
COc1ccc2c(c1)ncn2C[C@]1(O)CCCN2CCCC[C@@H]21	4.2
COc1ccc(F)c(CN2CC(=O)N(c3ccccc3C)CC2C)c1 (stereo unspecified)	31.3

Compound	Percent Effect [%]
Cc1cc(C)c(CNC(=O)N2CCCC2c2ccccn2)c(=O)[nH]1 (stereo unspecified)	12.3
CN(C)C(=O)CCCn1ccc(NC(=O)NCc2cccc(F)c2)n1	2.08
COCCN1CCC(C)(c2cc(O)[nH]n2)CC1	50
Cc1ccc(-n2cc(S(=O)(=O)Nc3cccc(C(=O)O)c3C)cn2)cc1	13
O=C([C@H]1CN(Cc2ccoc2)C[C@H]2OCC[C@@H]12)N1CCCCO1	22.2
Cn1cc(NC(=O)N2CCN(Cc3cscn3)CC2)ccc1=O	74.8
Cc1noc(C)c1CC(=O)N1CCC(Nc2cccnn2)CC1	12.5
CN(C)S(=O)(=O)N1C[C@H]2C[C@H](C(=O)NCc3ccccc3)[C@@H](C1)O2	3.64
CC(CNC(=O)c1cnccn1)Oc1ccc(F)cc1 (stereo unspecified)	5.31
CCC(C)C(=O)Nc1ccc2oc(=O)n(CCN(C)C)c2c1 (stereo unspecified)	27.7
CC(C)c1nnc(NC(=O)N2CCN(C)CC2c2ccccc2)s1 (stereo unspecified)	4.17
Cc1nnc(N2CCc3cnc(C(C)C)nc3C2)c(C#N)c1C	46.7
c1ccc(Oc2nccc3occc23)c(CN2CCCCC2)c1	23.7
O=C(c1cnccn1)N1CCN2C[C@H](OCc3ccccc3)C[C@H]2C1	15.1
COc1ccccc1C1CC(=O)Nc2c1c(=O)[nH]n2C1CCCC1 (stereo unspecified)	14.3
O=C(CC1CCCCC1)N1C[C@H]2CC[C@@H]1CN(Cc1cccnc1)C2	9.68
CC(=O)N1CCO[C@@H]2CN(S(=O)(=O)c3ccc(C)cc3)CC[C@@H]2C1	50.9
O=C1[C@H]2CN(Cc3ccccc3)C[C@H]2CN1CCN1CCCC1	17.3
Cn1ccc(NC(=O)CN2C[C@H]3CC[C@@H]2CN(Cc2ccccn2)C3)n1	0
CC(=O)c1ccc(C(=O)N2C[C@@H]3CC[C@H](C2)N(Cc2ccccc2)C3)s1	30.1
CN(Cc1ccco1)C[C@H]1OC[C@@H]2CCN(Cc3cccnc3)C[C@@H]21	13.2
CN1CCN(C(=O)[C@H]2C[C@@H]3CCN(c4ncc(F)cn4)C[C@@H]3O2)CC1	7.55
CCc1nc(CN2CCOC(CNc3cccnn3)C2)cs1 (stereo unspecified)	24.6

Compound	Percent Effect [%]
O=C(c1ccc(S(=O)(=O)NC2CCC2)cc1)N1CC[C@H]2CNC[C@H]21	-8.06
CO[C@@H]1CC[C@H]2[C@H]1OCCN2C(=O)c1ccc(C)nc1	7.02
O=C(Nc1nccs1)c1csc(NC2CCCC2)n1	66.3
CC(C)c1cc(N2CCC(C(C)N3CCCC3)CC2)n2nccc2n1 (stereo unspecified)	69.4
Cc1nccc([C@@H]2C[C@@H]3CCN(S(C)(=O)=O)C[C@H]3O2)n1	22.6
Cc1cc(C)n(CC(=O)N2CCCCC2CCN(C)C)c(=O)n1 (stereo unspecified)	16
CN1C[C@@H](F)[C@@H](OCc2nc3ccc(C#N)cc3[nH]2)C1	25
CC(=O)N1CCN(c2ccccc2CNc2cncc(C)c2)CC1	11
Nc1cccnc1N1CCCCCC1	58.3
CC(C)c1ccc(C(=O)O)cc1S(=O)(=O)Nc1ccc(=O)n(C)c1	84.6
CCOC1CCN(C(=O)NCc2ccc(CN3CCOCC3)cc2)CC1	13.5
CNC(=O)[C@H]1C[C@@H]2CN(S(=O)(=O)c3cccc(F)c3)C[C@@H]2N1C	28.6
Cc1c(CN2CCCCC2)c(O)n(CCCO)c(=O)c1C#N	45.4
COCc1csc(NC(=O)NCc2ccsc2)n1	14.3
Cc1cc(=O)n(CC(=O)Nc2cccc(Cl)c2)nc1C	2.4
CCC(=O)Nc1cc(Br)cn(C)c1=O	103
FC(F)(F)c1cccc(C2(CNCc3cc[nH]c3)CCOCC2)c1	12.7
O=C1CC2(CCN(Cc3ccc(C(F)(F)F)nc3)CC2)CN1	15.4
CCCN(C(=O)c1ccncc1)c1nc2c(s1)CCc1c-2cnn1C	82.3
CCC1CN(CC(=O)NCCN2CCCC2)c2ccccc2S1 (stereo unspecified)	31.5
COc1ccc(CC(=O)N(C)c2cccnc2N(C)C)c(Cl)c1	57.1
Cc1cccc(CN2C[C@@H]3CN(C(=O)c4ccsc4)C[C@@H]3C2=O)n1	28.6
CN1CC2(CCN(C(=O)c3ccc(=O)n(C)c3)CC2)CC1=O	-38.8

Compound	Percent Effect [%]
O=c1[nH]nc(-c2cccs2)c2sc(N3CCOCC3)nc12	11.9
Cc1cccc(Cl)c1NC(=O)Cn1cc(C(=O)O)ccc1=O	18.3
CCN(CC1CCOCC1)C(=O)Cn1cccc(C(F)(F)F)c1=O	13.2
CCC(=O)N(C)Cc1cccc(OC(C)C)c1	4.46
CN1CCN(Cc2nnc(C3CCN(C4CCCCC4)CC3)n2C)CC1	13.2
CN(C)C(=O)N1C[C@@H]2CC[C@H](C1)N(Cc1nnc(-c3ccco3)o1)C2	-9.89
COCCN(C(=O)c1ccccn1)c1nc2c(s1)CCc1c-2cnn1C	101
CS(=O)(=O)NC1CCN(C(=O)c2ccc(F)cc2)CC1	28.1
CC(CCc1ccccc1F)C(=O)NS(=O)(=O)N(C)C(C)C (stereo unspecified)	19.5
O=C(c1cccc(F)c1)N1CCN2C[C@H](OCc3cccnc3)C[C@H]2C1	9.49
C[C@H]1C(=O)NC[C@H]2CN(Cc3cccc(F)c3)C[C@H]21	15.6
O=S(=O)(C1CC1)N1CCO[C@H]2[C@H](OCC3CC3)CC[C@@H]21	5.56
COCc1nc2cc(NCc3ccc(CO)o3)ccc2o1	86.6
Cc1cc(C(=O)N2C[C@@H]3CCCO[C@@H]3[C@H](N(C)C(C)C)C2)c(C)[nH]1	11.5
Cc1ccc(OCc2occc2C(=O)N2C[C@@H]3[C@@H](CN(C)C)[C@@H]3C2)cc1	15.9
Cn1cc(NC(=O)N2CCC(c3ccccc3)CC2)ccc1=O	102
c1ncc2c(n1)CN(Cc1nc(-c3ccoc3)no1)CC2	34.9
O=C(C[C@H]1[C@H]2CN(Cc3ccsc3)C[C@@H]12)N1CCCC1	15.5
Cc1ccc(N2C[C@H]3OCC[C@H]3[C@H](C(=O)NCC3CC3)C2)nn1	0
